Source: PubChem BioAssay (The Scripps Research Institute Molecular Screening Center)
MITF primary – blocks human microphthalmia-associated transcription factor | O75030 | AlphaScreen MITF homodimerization, bead proximity signal | inhibition, % at 2.6 µM | 650,000 tested, 0.91% active | AID 1259374; in the data active = inhibition above about 50%
GPR151 ag – activates the human receptor GPR151. Q8TDV0. PathHunter beta-arrestin GPR151 cells, luminescence. activation, % at 11.2 µM. 650,000 tested, 1% active; in the data active = activation above about 4.9%
TEAD-YAP inh – TEAD-YAP interaction inhibition; HEK-TIYL cells, TEAD-Gal4/YAP UAS-luciferase luminescence; inhibition, % at 9.12 µM; 640,000 tested, 1.4% active; AID 1259422; in the data active = inhibition above about 32%
FBW7 activator – human FBW7 E3 ligase activation, primary screen; AID 1259310; normalized activity (activation), % at 26.1 µM; AlphaScreen FBW7–phospho-cyclin E peptide binding, activator screen; Q969H0; 650,000 tested, 0.13% active; in the data active = normalized activity above about 1.9%;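 note: purified mutant Fbw7 with reduced substrate affinity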
GPR151 conf act – human GPR151 activation, confirmation screen; 6,700 tested, under 10 active; shares compounds with GPR151 ag; activation, % at 11.2 µM; GPR151 PathHunter beta-arrestin cells, luminescence, 90 min; % of EA-reagent control over plate median;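 active = mean percent activation across replicates above the confirmation screen cutoff of 4.91%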
GPR119 counter – counter-screen for GPR151 activators: effect on human GPR119; shares compounds with GPR151 ag; GPR119 PathHunter beta-arrestin cells, luminescence, 90 min; 0 = compound-well median, 100 = enzyme-acceptor control; activation, % at 11.2 µM; 6,700 tested, 0.3% active; AID 1508611;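 active = mean percent activation in the counterscreen above 29.09%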;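 note: counterscreen on off-target GPR119 to flag nonselective hits from the GPR151 activator screen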
Target sequence (Q8TDV5 whole entry, looked up): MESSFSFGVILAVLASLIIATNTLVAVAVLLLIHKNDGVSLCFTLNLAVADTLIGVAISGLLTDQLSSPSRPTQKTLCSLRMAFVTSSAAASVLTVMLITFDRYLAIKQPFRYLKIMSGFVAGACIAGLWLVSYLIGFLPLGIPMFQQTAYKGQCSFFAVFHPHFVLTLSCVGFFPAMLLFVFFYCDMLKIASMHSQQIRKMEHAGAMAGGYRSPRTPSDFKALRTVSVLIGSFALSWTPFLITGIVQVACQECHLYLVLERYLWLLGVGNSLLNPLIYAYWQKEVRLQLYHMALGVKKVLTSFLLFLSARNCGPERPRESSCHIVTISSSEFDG
A number is an active result; - = inactive; . = no result shown; ! = a repeat was not active. Shown are actives, neighbours in structure and some others; about 3.4% of the full set was active somewhere.

SMILES	MITF primary	GPR151 ag	TEAD-YAP inh	FBW7 activator	GPR151 conf act	GPR119 counter
COc1cccc(CC(=O)N2CCc3nc(-c4ccccc4)c4c(c3C2)CO[C@@H](C)C4)c1	-	6.8	.	-	-	-
O=C(Nc1ccc([N+](=O)[O-])cc1[N+](=O)[O-])c1ccccc1	-	-	-	-	.	.
CCN(CC)C(=O)C1=C(C)NC(=O)NC1c1cccc([N+](=O)[O-])c1 (centres undefined)	-	-	-	-	.	.
CCN1C(C(=O)c2ccccc2)=C(NC(=O)c2ccc(Cl)cc2)c2ccccc2S1(=O)=O	-	-	-	-	.	.
CCN1C(=O)C(CC(=O)Nc2ccc(OC)cc2)N(Cc2cccs2)C1=S (centres undefined)	-	5.9	-	-	-	-
Cc1sc2nc(SCC(=O)c3ccccc3)n(-c3ccccc3)c(=O)c2c1C	-	-	-	-	.	.
COc1ccc(C(=O)NNC(=O)C(=O)N2CCCC2)cc1OC	-	5.6	-	-	-	-
COc1ccc(-c2ccc(/C=N/N3C(=O)C4C5C=CC(C6CC56)C4C3=O)o2)c([N+](=O)[O-])c1 (centres undefined)	-	5.0	-	-	-	-
CCCN(CCC)C(=O)c1sc2nc(C)nc(N3CCCCC3)c2c1C	-	5.5	-	-	-	-
O=C1CC(N2CCCCC2)C(=O)N1c1ccc(N2CCCCC2)cc1 (centres undefined)	-	-	-	-	.	.
CC[n+]1c(C)n(CCCS(=O)(=O)O)c2cc(C#N)ccc21	-	-	-	-	.	.
COc1cc2c(cc1NC(=O)C/C(C)=N/NC=O)oc1ccccc12	-	13	-	-	-	-
O=C(c1c[nH]c2ccc(S(=O)(=O)N3CCCCCC3)cc2c1=O)N1CCOCC1	-	11	-	-	-	-
CN(c1ccccc1)S(=O)(=O)c1nnc(NC(=O)c2ccccc2F)s1	-	10	-	-	-	-
CC1=C(C(=O)Nc2ccc(F)cc2)C(c2ccc(N(C)C)cc2)C2=C(CC(C)(C)CC2=O)N1 (centres undefined)	-	5.6	-	-	-	-
COC(=O)c1sc2ccccc2c1NC(=O)c1cccc(F)c1	-	-	-	-	.	.
Cc1ccc(C(=O)c2oc3ccc(NC(=O)c4ccco4)cc3c2C)cc1	-	7.8	-	-	-	-
Cc1oc(-c2cccc(Cl)c2)nc1COC(=O)c1nnn(-c2cccc(F)c2)c1C	-	6.0	-	-	-	-
CCN(CC)c1ccc(C(=O)NCCc2ccccc2)cc1	-	7.0	-	-	-	-
COc1cccc(-c2nc3ccccc3c(=O)n2NC(=O)c2ccc([N+](=O)[O-])cc2Cl)c1	-	-	-	-	.	.
CC1CCCN(C(=O)c2cc(-c3ccco3)[nH]n2)C1 (centres undefined)	-	-	-	-	.	.
CCCN1C(=O)c2ccc(C(=O)Nc3ccc(O)cc3C)cc2C1=O	-	-	-	-	.	.
O=C(CN1C(=O)CCC1=O)Nc1nc2c(s1)CCc1ccccc1-2	-	-	-	-	.	.
CCCCN1C(=O)c2ccc(C(=O)Nc3cc(Cl)ccc3C(=O)O)cc2C1=O	-	7.2	-	-	-	-
COc1ccc2[nH]c(=O)c(C(c3nnnn3C(C)(C)C)N3CCCC3)cc2c1 (centres undefined)	-	-	-	-	.	.
SMILES	MITF primary	GPR151 ag	TEAD-YAP inh	FBW7 activator	GPR151 conf act	GPR119 counter
O=C(CSc1ncccn1)NCc1cccc(C(F)(F)F)c1	-	5.8	-	-	-	-
CCN1C(=O)/C(=C2\SC(=S)N(C(C)C)C2=O)c2cc(Br)ccc21	-	-	-	-	.	.
N#Cc1c(-c2ccccc2)cc(-c2cccc([N+](=O)[O-])c2)c(C#N)c1N	-	5.9	-	-	-	-
CC(C)CCN1CCNC(=O)C1CC(=O)N(Cc1nccn1C)C(C)C (centres undefined)	-	5.8	-	-	-	-
O=[N+]([O-])c1c(Nc2ccc(Br)cc2F)ccc2nonc12	-	5.0	-	-	-	-
Cn1c(=O)c2c(ncn2CC(=O)N/N=C/c2ccc(C(F)(F)F)cc2)n(C)c1=O	-	5.6	-	-	-	-
CCn1cc(CN2CCC(n3nccc3NC(=O)c3ccc(OC)cc3)CC2)cn1	-	5.2	-	-	-	-
COc1cc(C(=O)Nc2cc(C(=O)N3CCN(c4ccccc4)CC3)ccc2N2CC3CC(C2)c2cccc(=O)n2C3)cc(OC)c1OC (centres undefined)	-	5.5	-	-	-	-
NC(=O)c1cccc2nc3ccccc3nc12	-	8.8	-	-	-	-
O=C(CCSc1ccccc1)Nc1ccc(I)cc1	-	-	-	-	.	.
O=C(NC(=S)NCc1ccco1)c1cc([N+](=O)[O-])ccc1N1CCOCC1	-	7.4	-	-	-	-
COc1cc(OC)c(-c2nc(-c3ccc([N+](=O)[O-])cc3)no2)cc1OC	-	-	-	-	.	.
CC(O)CC(=O)N1CCc2cc(S(=O)(=O)N(C)C)ccc21 (centres undefined)	-	5.3	-	-	-	-
COc1ccc(C(/C=C2\N(C)c3ccccc3C2(C)C)C[N+](=O)[O-])cc1 (centres undefined)	-	-	-	-	.	.
CC(=O)c1cccc(Nc2nc(C)c([N+](=O)[O-])c(Nc3cccc(C(C)=O)c3)n2)c1	-	-	-	-	.	.
O=C1C=Cc2ccc(N3CCOCC3)c3cccc1c23	-	6.1	-	-	-	-
O=C(CSc1nc2ccccc2n1S(=O)(=O)c1ccccc1)NCCc1ccccc1	-	-	-	-	.	.
O=C(Nc1ncc([N+](=O)[O-])s1)c1cccnc1	-	-	-	-	.	.
COC(=O)C1=C(C)N(c2ccc(F)cc2)C(=O)/C1=C\c1ccccc1F	-	-	-	-	.	.
COc1cc(-c2cnc3c(Nc4ccc5[nH]ccc5c4)nccn23)cc(OC)c1OC	-	-	-	-	.	.
O=C(NCc1cccc(Cl)c1)NCc1noc2ccccc12	-	6.5	-	-	-	-
O=[N+]([O-])c1ccc(N/N=[N+](\[O-])c2ccccc2)cc1	-	-	-	-	.	.
CC(=O)N1CCc2cc(Br)cc(S(=O)(=O)Nc3noc4ccccc34)c21	-	19.0	-	-	-	-
Nc1ccc(N2CCCCC2)c([N+](=O)[O-])c1	-	-	-	-	.	.
N=C1C(c2nc3ccccc3[nH]2)=C(O)CN1CCc1ccccc1	-	5.3	-	-	-	-
SMILES	MITF primary	GPR151 ag	TEAD-YAP inh	FBW7 activator	GPR151 conf act	GPR119 counter
COC(=O)CN1C(=O)Nc2ccc(Br)cc2C1c1ccccc1Cl (centres undefined)	-	14.9	-	-	-	-
CCCNc1nc(-c2ccc(N3CCOCC3)nc2)nc2c1ncn2-c1ccccc1	-	-	-	-	.	.
c1ccc(C2CCC(N3CCN(C4CCCC4)CC3)CC2)cc1 (centres undefined)	-	-	-	-	.	.
Fc1cccc2sc(Nc3nc(-c4ccccn4)cs3)nc12	-	7.6	50	-	-	-
OCCNCCCOc1cccc(Cl)c1Cl	-	5.5!	70	-	-	-
Cc1cccc(-c2nc(CS(=O)CC(=O)NC(C)C)c(C)o2)c1 (centres undefined)	-	-	-	-	.	.
